Experimental data: PubChem BioAssay (NCATS)
Results filed as inconclusive are left out. Activity calls are given as the source filed them. Calls follow the shape of the dose curve; as a rule, active = well fitted inhibition curve with a large enough effect; inconclusive = small, poorly fitted or top-dose-only effect; inactive = flat fitted curve, though single readings scatter.

Assays:
Experiment in all cases: qHTS profiling for inhibitors of Plasmodium falciparum proliferation (AID 504749); also: nearly all actives have a fitted effect of over 60% in size
3D7 = conditions: P. falciparum in erythrocytes, SYBR Green DNA, 72 h; series mostly up to 28.7 µM
How it was run: (§1)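 Parasite proliferation within erythrocytes, 72 h exposure. Endpoint: SYBR Green I fluorescence after overnight lysis at room temperature. Controls: 0.29 uM artemisinin, DMSO.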

C2A = conditions: P. falciparum in erythrocytes, SYBR Green DNA, 72 h; series mostly up to 28.7 µM
How it was run: as §1

CP185 = conditions: P. falciparum in erythrocytes, SYBR Green DNA, 72 h; series mostly up to 28.7 µM
How it was run: as §1

CP237 = conditions: P. falciparum in erythrocytes, SYBR Green DNA, 72 h; series mostly up to 28.7 µM
How it was run: as §1

CP238 = conditions: P. falciparum in erythrocytes, SYBR Green DNA, 72 h; series mostly up to 28.7 µM
How it was run: as §1

CP262 = conditions: P. falciparum in erythrocytes, SYBR Green DNA, 72 h; series mostly up to 28.7 µM
How it was run: as §1

CP265 = conditions: P. falciparum in erythrocytes, SYBR Green DNA, 72 h; series mostly up to 12.8 µM
How it was run: as §1

CP266 = conditions: P. falciparum in erythrocytes, SYBR Green DNA, 72 h; series mostly up to 12.8 µM
How it was run: as §1

CP268 = conditions: P. falciparum in erythrocytes, SYBR Green DNA, 72 h; series mostly up to 28.7 µM
How it was run: as §1

CP269 = conditions: P. falciparum in erythrocytes, SYBR Green DNA, 72 h; series mostly up to 28.7 µM
How it was run: as §1

CP286 = conditions: P. falciparum in erythrocytes, SYBR Green DNA, 72 h; series mostly up to 28.7 µM
How it was run: as §1

CP305 = conditions: P. falciparum in erythrocytes, SYBR Green DNA, 72 h; series mostly up to 28.7 µM
How it was run: as §1

CP325 = conditions: P. falciparum in erythrocytes, SYBR Green DNA, 72 h; series mostly up to 28.7 µM
How it was run: as §1

DIV30 = conditions: P. falciparum in erythrocytes, SYBR Green DNA, 72 h; series mostly up to 28.7 µM
How it was run: as §1

ECU = conditions: P. falciparum in erythrocytes, SYBR Green DNA, 72 h; series mostly up to 28.7 µM
How it was run: as §1

GB4 = conditions: P. falciparum in erythrocytes, SYBR Green DNA, 72 h; series mostly up to 28.7 µM
How it was run: as §1

HB3 = conditions: P. falciparum in erythrocytes, SYBR Green DNA, 72 h; series mostly up to 28.7 µM
How it was run: as §1

P93_24 = conditions: P. falciparum in erythrocytes, SYBR Green DNA, 72 h; series mostly up to 28.7 µM
How it was run: as §1

PAD = conditions: P. falciparum in erythrocytes, SYBR Green DNA, 72 h; series mostly up to 28.7 µM
How it was run: as §1

PC26 = conditions: P. falciparum in erythrocytes, SYBR Green DNA, 72 h; series mostly up to 28.7 µM
How it was run: as §1

Measured: Potency

C[C@]12CC[C@H]3[C@@H](CCC4=CC(=O)CC[C@@]43C)[C@@H]1CC[C@@H]2O
inactive: all assays above
